The supplement of paper PMC12636033
± gives the standard deviation of the averaged measurements. Over roughly 33,000 sequences, “E-score (rank enrichment, -0.5 to 0.5)” has its median near -0.0043; the highest 2% begin near 0.24. Many of the other results were omitted from the sample, so the highest values are more common in it than they were.

Tested on: 2Sp-muMax20 (muMax20 with two 2,6-bis(methyl)pyridine Cys staples)
Assay: PBM 8-mer E-score (E-score (rank enrichment, -0.5 to 0.5)); higher = stronger preferential binding
Description: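 Protein binding microarray (universal PBM chip covering all 10-mers in fixed probe flanks) with chemically synthesized human Max(13-93) bHLH-LZ analogs (not full-length Max) bearing noncanonical residues (hArg, Tha, Aib, Nle at 65) and aromatic Cys staples. Read-out per 8-mer (and its reverse complement): E-score (rank-based enrichment, -0.5 to 0.5) and Z-score of median probe intensity.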

Sequence | PBM 8-mer E-score
ATAAAAAT | 0.16 ± 0.044
TGTGAAAA | 0.289 ± 0.035
ATTTGGGG | 0.253 ± 0.052
CTAGGACC | -0.182 ± 0.025
ATAATCAC | 0.0279 ± 0.026
GCTAGACC | -0.164 ± 0.049
CCACATAA | 0.0944 ± 0.027
ATAAAAGG | 0.0278 ± 0.023
AACCGTAA | 0.0404 ± 0.047
AATCAGCC | 0.0385 ± 0.041
GCCTTGAC | -0.0306 ± 0.049
GAGGTCCC | -0.243 ± 0.0028
AGGTCTAG | 0.0236 ± 0.096
AAGGTTTA | -0.18 ± 0.048
TGTTTTAA | 0.0917 ± 0.0018
CATTCTTA | 0.145 ± 0.085
CACACACC | -4e-05 ± 0.065
GGTGAAAA | -0.00809 ± 0.034
TCGCCCCA | 0.246 ± 0.013
CCCGCACA | -0.141 ± 0.011
GCCCATAA | -0.0636 ± 0.086
CCTTATTC | -0.0629 ± 0.052

Sequence | PBM 8-mer E-score
CTTATAAC | 0.0403 ± 0.076
ACATGTAA | 0.24 ± 0.04
ACGTGCCT | 0.257 ± 0.045
ATAGTATC | 0.0888 ± 0.11
GCACAATA | -0.00579 ± 0.025
GCATTATA | 0.186 ± 0.059
AGGGTGGC | 0.0126 ± 0.068
AATAATGT | 0.241 ± 0.044
TAATATTA | 0.343 ± 0.044
ATATAAAC | 0.315 ± 0.054
ACCCCAGA | 0.102 ± 0.066
CGTATACA | 0.0425 ± 0.12
ACAAGTCT | 0.287 ± 0.028
CAAGACGG | -0.109 ± 0.028
CAAATGGC | -0.0435 ± 0.002
ACCAGTAC | -0.126 ± 0.045
CGGTAACC | -0.288 ± 0.086
CTAAAGCA | 0.0725 ± 0.028
CTCCCCAA | 0.309 ± 0.0081
GCCCCTCC | 0.237 ± 0.036
GTAAACTA | 0.175 ± 0.032
CATAAAAA | 0.17 ± 0.062

Sequence | PBM 8-mer E-score
AACGTGTC | 0.0326 ± 0.036
CAAAGGCC | 0.0557 ± 0.1
GTATTGAA | 0.132 ± 0.089
GCGCATCA | 0.0862 ± 0.011
TACGAGAA | 0.0414 ± 0.0095
ATACTACC | 0.147 ± 0.029
CGACTGGC | -0.148 ± 0.052
CCCGTACG | -0.0914 ± 0.052
TAGCGCTA | -0.00743 ± 0.0017
ATTAACAA | 0.161 ± 0.042
ACATGCAA | 0.0816 ± 0.11
ACTTGGCG | -0.143 ± 0.14
TCACGTAA | -0.0172 ± 0.028
AACTATAG | 0.212 ± 0.074
ACGTGCTC | 0.259 ± 0.027
ACCATGTC | 0.0986 ± 0.05
CTAGTAAA | 0.12 ± 0.047
ACGCCCTA | -0.000715 ± 0.088
AGTGCACA | -0.000545 ± 0.11
AAAAAGCA | 0.206 ± 0.014
GTACGCAA | -0.0841 ± 0.033
AGGGGTTG | 0.258 ± 0.045

Sequence | PBM 8-mer E-score
ATCTTATC | 0.0505 ± 0.042
CATTAAGA | 0.237 ± 0.056
ACCACCCC | 0.0435 ± 0.03
CGCGGGAA | 0.0597 ± 0.013
ATTCCAGA | 0.0163 ± 0.071
CCGGTCCC | -0.358 ± 0.035
CTTAATGA | 0.0929 ± 0.029
ATAACTAA | 0.174 ± 0.018
CTCATGAC | 0.0229 ± 0.022
ATATCTTA | 0.19 ± 0.0044
ATTGTAGG | 0.163 ± 0.04
CTGAACAA | -0.00871 ± 0.029
CCGCCCCG | 0.22 ± 0.037
TAATACGA | -0.0384 ± 0.02
CCTCCCCA | 0.31 ± 0.028
GACCCGCC | 0.106 ± 0.0061
AGTTGGTC | -0.13 ± 0.083
AATTTATC | 0.105 ± 0.038
ATATGTGA | 0.311 ± 0.022
GCACTCAA | -0.0947 ± 0.092
ATACGTAC | 0.185 ± 0.07
AATCACAA | 0.144 ± 0.036

Sequence | PBM 8-mer E-score
AATAACAA | 0.259 ± 0.041
ATTGGGGG | -0.0095 ± 0.0052
ATCAAGAC | -0.00991 ± 0.011
AAGGCGAG | -0.114 ± 0.11
CCCTCCCC | 0.142 ± 0.11
ACGCCCCG | -0.107 ± 0.028
ACCCACGT | 0.284 ± 0.0034
GTTGTATA | 0.167 ± 0.024
AACTACAC | 0.257 ± 0.011
ATGCGCAG | 0.0186 ± 0.025
ATAACACC | 0.0871 ± 0.057
GAACATAA | 0.0635 ± 0.079
CAACTAGC | 0.0239 ± 0.018
AACATGAG | 0.0341 ± 0.0065
ACATACAT | 0.252 ± 0.054
CCAAACGA | -0.105 ± 0.068
GCTGTTCA | 0.0277 ± 0.084
CAAAGGGA | -0.103 ± 0.053
TGTACAAA | 0.244 ± 0.054
AGGTTTAC | -0.222 ± 0.071
CTGTATCA | -0.0346 ± 0.018
